Screening results (PubChem BioAssay)
IEC-6 cytotox = counter-screen for KLF5 inhibitors: cytotoxicity in IEC-6 cells; inhibition, % at 5 µM; hit rate 0.78% among 290,000; IEC-6 cytotoxicity, luminescence viability
APP transl inh = APP translation inhibition. SH-SY5Y APP 5'UTR-luciferase reporter, luminescence. inhibition, % at 2 µM. hit rate 0.82% among 190,000. AID 1285;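 active means inhibition above a set limit, derived from the sample mean plus 3 SD, cut at about 45% in these data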
Ba/F3 V617F tox = loss of viability in JAK2V617F-driven Ba/F3 cells. Ba/F3 EpoR-JAK2V617F viability, ATP luminescence. AID 1446. hit rate 1.1% among 220,000. inhibition, % at 5.6 µM;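 active means inhibition above the campaign mean plus 3 SD over all tested compounds, cut at about 24% in these data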;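 further: cytokine-independent growth of Ba/F3 cells driven by EpoR plus mutant JAK2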
BaF3 tox = reduces parental Ba/F3 cell viability, JAK2V617F counter-screen; CellTiter-Glo ATP luminescence; inhibition, % at 5.6 µM; hit rate 1.1% among 220,000; AID 1486;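 active means inhibition above a per-campaign cutoff, the mean inhibition of all tested compounds plus 3 SD, cut at about 27% in these data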
aSyn 5UTR inh = MLPCN primary screen, SNCA 5' untranslated region | alpha-synuclein 5'UTR reporter, inhibitor activity | inhibition, % (tested at 7.5 µM) | hit rate 0.82% among 300,000 | AID 1813; in the data active means inhibition above about 60%;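 further: H4 neuroglioblastoma cells stably carrying SNCA 5'UTR luciferase fusion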
KLF5 inh = suppresses KLF5 promoter-driven expression; inhibition, % at 5 µM; DLD-1 KLF5 promoter-luciferase reporter, luminescence; hit rate 0.23% among 290,000; AID 1700;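 active means inhibition above a per-plate limit of that plate's mean compound inhibition plus 3 SD, cut at about 60% in these data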;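 further: higher means less KLF5 promoter-driven luciferase light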
IEC-6 cytotox cf = confirmation of cytotoxic compounds in rat IEC-6 intestinal epithelial cells; shares compounds with IEC-6 cytotox; IEC-6 rat intestinal epithelial viability, luminescence; inhibition, % at 5 µM; hit rate 63% among 1,900
Numbers stand for hits; 0 = inactive; ? = inconclusive; - = no result given. This is a sample that favours compounds with a hit; in the whole collection about 2.2% have one here. Unless noted, no stated cut-off is given here; in the data, active means inhibition above about 22%; inactive means the rest.

SMILES	IEC-6 cytotox	APP transl inh	Ba/F3 V617F tox	BaF3 tox	aSyn 5UTR inh	KLF5 inh	IEC-6 cytotox cf
CCCc1cc(=O)n2[nH]c(C)c(-c3ccc(OC)cc3)c2n1	0	-	-	-	0	0	-
C=CCn1c(O)c(N=NC(=S)Nc2ccccc2F)c2cc(S(=O)(=O)N3CCOCC3)ccc21	30	0	0	0	78	0	0
O=[N+]([O-])c1ccc2[nH]nc(-c3ccccc3)c2c1	0	0	0	0	0	0	-
CCC(=O)NC(c1ccc(OC)cc1)c1c(O)ccc2ccccc12 (stereo not given)	23	0	0	0	0	0	0
Cc1ccc(/C=C2/SC(=S)N(CCC(=O)N3CCOCC3)C2=O)cc1	0	-	-	-	0	0	-
CC1CCCN(CCCNC(=O)C2CCN(S(=O)(=O)N3CCC4(CC3)OCCO4)CC2)C1 (stereo not given)	0	-	-	-	0	0	-
Cc1ccc(-c2[nH]c3ccccc3c2C(C[N+](=O)[O-])c2ccco2)cc1 (stereo not given)	25	0	0	0	0	0	0
CC(C)Cn1c([N+](=O)[O-])nc2c1c(=O)[nH]c(=O)n2C	0	-	0	0	0	0	-
CCOc1ccc(-n2c(-c3ccc(Br)cc3)c[n+]3c2CCCCC3)cc1	29	0	96	79	0	0	0
COc1cccc(-c2ccc(NC(=O)C3CCCN(CCCn4cccn4)C3)cc2)c1 (stereo not given)	0	-	-	-	0	0	-
Cc1cc(NC(=O)CSc2nnc3c(C)cc4c(C)ccc(C)c4n23)no1	55	0	0	0	0	0	0
Cc1cc(N2CCN(C(c3ccccc3)c3ccccc3)CC2)n2ncnc2n1	0	0	0	0	0	0	-
CN(Cc1ccon1)Cc1cn(Cc2ccccc2)nc1-c1ccc2c(c1)OCO2	0	0	0	0	0	0	-
COC(/C(=N/O)c1ccc(Cl)cc1)c1ccccc1 (stereo not given)	28	-	-	-	0	0	0
O=C(NN(c1ccccc1)c1ccccc1)c1ccc([N+](=O)[O-])o1	27	0	0	0	0	0	0
COc1ccc(/C=N\NC(=O)c2ccccc2F)cc1COc1ccc(F)cc1	23	-	-	-	0	0	0
COc1ccccc1NC(=O)c1ccc2c(c1)CCN2S(C)(=O)=O	0	-	-	-	0	0	-
CC(C)=C1SC(N2CCCCC2)=NC1=O	0	0	0	0	0	0	-
Cc1cccc(COC(=O)Nc2ccc(NC(=O)c3ccccc3Cl)cc2)c1	0	-	-	-	0	0	-
CC1=CC(C)(C)N2C(=O)C3(SCC(=O)N3c3ccc(O)cc3)c3cc(C)cc1c32 (stereo not given)	0	0	0	0	0	0	-
COc1ccc(Br)cc1CN1CCCCCC1	0	-	-	-	0	0	-
CC(=O)c1cccc(NS(=O)(=O)c2ccc(-c3cnc(C4CC4)o3)cc2)c1	38	-	-	-	0	0	38
N#CCS(=O)(=O)c1ccccc1	0	-	-	-	0	0	-
Cc1ccc(C(=O)N/C(=C\c2ccccc2)C(=O)NCCN2CCOCC2)cc1	0	-	-	-	0	0	-
C/C(=N\S(=O)(=O)c1ccc(C)cc1)N1CCN(S(=O)(=O)c2ccccc2)C1	0	0	0	0	0	0	-
SMILES	IEC-6 cytotox	APP transl inh	Ba/F3 V617F tox	BaF3 tox	aSyn 5UTR inh	KLF5 inh	IEC-6 cytotox cf
Cn1c(N2CCCC2)nc2c1c(=O)[nH]c(=O)n2C	0	-	-	-	0	0	-
COc1ccc2nc(C)cc(SCC(=O)NNC(=O)COc3ccccc3)c2c1	0	0	0	0	0	0	-
N#CC1=C(N)Oc2ccc3ccccc3c2C1c1cccnc1 (stereo not given)	55	54	53	34	?	0	48
Cc1ccc(C(=O)c2cc([N+](=O)[O-])ccc2N2CCN(C)CC2)cc1	44	63	0	0	?	0	38
CCC[C@@H](CNC)NC[C@H](Cc1ccccc1)NCCCCc1ccccc1	24	-	-	-	0	0	101
CC1CCc2c(C(=O)Nc3cccc(-c4nn[nH]n4)c3)csc2C1 (stereo not given)	41.8	-	-	-	0	0	0
Cc1cccc(/C=N/Nc2cc(N3CCOCC3)nc(N3CCOCC3)n2)c1	24	0	0	0	0	0	94
Cc1cc2nc(/C=C/c3cccnc3)[nH]c2cc1C	88	-	-	-	92	0	59
CCOc1ccc(NS(=O)(=O)c2ccc(-c3cnc(C4CC4)o3)cc2)cc1	0	-	-	-	0	0	-
CCOC(=O)/C(=C\c1ccccc1)C(=O)c1cc(C(C)=O)c(Nc2ccccc2)s1	0	0	0	0	0	0	-
COc1cccc(CNC(=O)CCN2C(=O)[C@@H]3Cc4ccccc4CN3C2=O)c1	0	-	-	-	0	0	-
O=C(CCCC1=NS(=O)(=O)c2ccccc2N1)N1CCN(c2ccc([N+](=O)[O-])cc2)CC1	0	-	-	-	0	0	-
CC(=O)/C(C#N)=C1\NC(=O)C(Cc2ccc(C)c(Cl)c2)S1 (stereo not given)	72	-	0	0	0	0	48
O=C(Nc1ccnn1C1CCN(C(=O)c2ccc(F)c(Cl)c2)CC1)C1CC1	0	-	-	-	0	0	-
COc1ccccc1NS(=O)(=O)c1ccc(-c2cc(C)no2)s1	40	-	-	-	0	0	0
CN(C(=O)COC(=O)C1CCN(S(=O)(=O)c2ccc3c(c2)OCCO3)CC1)C1CCCCC1	-	-	-	-	0	-	-
NC(N)=NC(N)=Nc1cccc2ccccc12	0	-	0	0	0	0	-
Cc1onc(-c2c(F)cccc2Cl)c1C(=O)NCc1ccc2c(c1)OCO2	0	-	-	-	0	0	-
COc1cc(OC)c(OC)cc1/C=N/Nc1nc2ccccc2[nH]1	0	-	0	0	0	0	-
COc1ccccc1CN1CC(C(=O)NCCc2ncccc2C)CCC1=O (stereo not given)	0	-	-	-	0	0	-
COc1ccc(OC)c(CNS(=O)(=O)c2c(C)nc3scc(C)n3c2=O)c1	0	-	-	-	0	0	-
Cc1cccc(NNC(=O)C(=O)NNc2cccc(C)c2)c1	34	-	0	0	0	0	0
COc1ccc(-c2oc3cccnc3c2C#CCO)cc1	29.1	-	-	-	0	0	0
Cn1nc([N+](=O)[O-])nc1Sc1nnc(-c2ccccc2)o1	68	95	92	76	92	0	68
Cc1ccc(Nc2cc(C)nn2-c2nc(C)cc(=O)[nH]2)cc1	101	92	100	98	0	0	101
SMILES	IEC-6 cytotox	APP transl inh	Ba/F3 V617F tox	BaF3 tox	aSyn 5UTR inh	KLF5 inh	IEC-6 cytotox cf
COc1ccc2[nH]c3c(N4CCc5ccccc5C4)ncnc3c2c1	77	-	76	78	0	0	66
Cc1cccc(NC(=O)COC(=O)c2cccc3c2C(=O)c2ccccc2C3=O)c1C	0	0	0	0	0	0	-
CCCC(=O)Nc1nc2ccc(S(=O)(=O)N3CCCCC3)cc2s1	54	79	80	79	0	0	59
O=S(=O)(Cc1ccccc1)N1CCN(c2ncccn2)CC1	0	-	-	-	0	0	-
CCOC(=O)c1ccc(-c2c(-c3cc(OC)c(OC)c(OC)c3)noc2C)cc1F	76	-	-	-	?	0	57
Cc1ccc2oc(C(=O)NCc3ccc4c(c3)OCO4)c(C)c2c1	48	0	0	0	0	0	0
C/C(=N\N=C1\NC(=O)C(CC(=O)Nc2ccc(C)c(Cl)c2)S1)C(C)(C)C (stereo not given)	0	0	0	0	0	0	-
C/C(=N\NC(=O)c1ccc2c(c1)OCCO2)c1ccccc1	31	-	0	0	73	0	0
C/C(=N\NC(=O)c1cc(C2CC2)nc2ccccc12)c1ccc(O)cc1O	51	-	-	-	74	0	43
Cc1cccc(CS(=O)(=O)c2ncc(Cl)c(C(=O)NCc3ccc4c(c3)OCO4)n2)c1	31	-	-	-	0	0	33
